In PubChem BioAssay:
For part of these data: Measured potencies and affinities stand elsewhere. Records with an inconclusive call do not appear. Values without a mark were called inactive. Some of the results follow. Activity calls are given as the source filed them. Unless noted, no rule for the calls is given here.

Key:
[1] = small-molecule DNA binding by polarization – biochemical, fluorescence polarization, cherry-pick, counter-screen for EWS/Fli inhibitor project, dose response (AID 720586;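 active = fitted curve reaches a 35% signal fall AC35 below twice the sample's top valid tested dose, actives reach about 48 µM in these data; inactive = the rest, including activity in the rising direction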;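 also: 0% = neutral control median and -100% = 10 µM mitoxantrone control median; lower polarization ratio signals compound binding to DNA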)
[2] = target: Melanocortin receptor 4 (Homo sapiens) (UniProt P32245); test: blockade of melanocortin 4 receptor signaling – cell-based, plate reader, cherry pick, counter-screen for LGR2 antagonist project, dose response (AID 743444)
[3] = CMV-driven luciferase expression suppression in HEK293 – cell-based, luminescence, dry powder, counter-screen for Pax8 inhibitor project, dose response (AID 743020;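 active = signal-lowering compounds whose fitted half-maximal concentration is at or below twice the top tested dose in every run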;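 also: HEK293 cells stably expressing the CMV luciferase reporter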)
[4] = IGROV1 cell killing – plate reader, dry powder samples, PAX8 inhibitor project, dose response (AID 743043);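 also: more negative means fewer viable cells or more cytotoxicity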
[5] = OVCAR-3 cell viability loss – plate reader, dry powder samples, PAX8 inhibitor project, dose response (AID 743044); conditions: NIH:OVCAR-3 ovarian cancer cell viability, stronger effect = lower value; at 4.2 µM unless noted
[6] = toxicity toward immortalized ovarian surface epithelium – cell-based, plate reader, dry powder samples, cytotoxicity control for PAX8 inhibitor project, dose response (AID 743045);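 also: 0% = neutral control median and -100% = positive control median; more negative values mean more cell killing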
[7] = A2780 cell killing – plate reader, dry powder samples, cytotoxicity control, dose response (AID 743046);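 also: 0% = neutral control wells and -100% = cytotoxic reference compound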
[8] = OVCAR8 cell viability loss – plate reader, dry powder samples, PAX8 project, dose response (AID 743197)
[9] = A549 cell cytotoxicity, dose response, cytotoxicity control, plate reader, cherry-pick, antagonist series (AID 743412);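 also: 0% = neutral control wells and -100% = positive control wells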

C[C@]12CC[C@H](O)C[C@H]1CC[C@@H]1C2CC[C@]2(C)[C@@H](C3=CC(=O)OC3)[C@@H](O)C[C@]12O (some centres not stated)
outcome [1]: inactive

O=c1c2ccccc2nc(/C=C/c2ccc([N+](=O)[O-])o2)n1-c1ccc(O)cc1
outcome [2]: inactive

COc1ccc(-c2ccc([C@@H]3[C@@H](CO)N4CCCCN(C(=O)Cc5ccccc5)C[C@H]34)cc2)cc1
outcome [3]: inactive | outcome [4]: inactive | max activity [5]: -18.2% [at 35 µM] | outcome [6]: inactive | outcome [7]: inactive | outcome [8]: inactive

O=Cc1cn(Cc2cccc([N+](=O)[O-])c2)c2ccccc12
outcome [9]: inactive

COC(=O)c1ccc(NC(=O)CSc2nc3ccc(N4C(=O)C5C6C=CC(C6)C5C4=O)cc3s2)cc1 (configuration not stated)
outcome [9]: inactive

O=c1[nH]c2ccccc2n1C1CCN(C(c2cccs2)c2nnnn2-c2ccc3c(c2)OCCO3)CC1 (configuration not stated)
outcome [3]: inactive

CCCCN=C[C@]12CCC(O)CC1(O)CCC1[C@@H]2CC[C@]2(C)[C@H](C3C=CC(=O)O3)CCC12O (some centres not stated)
outcome [3]: inactive
